Source: PubChem BioAssay
MITF inh – MITF inhibitors, primary screen, biochemical, AlphaScreen, human | AlphaScreen MITF homodimerization, bead proximity signal | inhibition, % at 2.6 µM | 650,000 tested, 0.91% active | AID 1259374, 2018; in the data active means inhibition above about 50%;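 further: 0% = vehicle wells with protein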
TEAD-YAP inh – TEAD-YAP interaction inhibition, primary screen, TEAD-YAP interaction inhibitor project, luminescence, HEK-TIYL cells; TEAD-Gal4/YAP UAS-luciferase luminescence; inhibition, % at 9.12 µM; 640,000 tested, 1.4% active; AID 1259422, 2018; in the data active means inhibition above about 32%;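 further: 0% = median of test compound wells and 100% = reference inhibitor wells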
GPR151 ag – activators of human GPR151, primary screen, cell-based, PathHunter beta-arrestin, luminescence. G-protein coupled receptor 151 (Homo sapiens), Q8TDV0. PathHunter beta-arrestin GPR151 cells. activation, % at 11.2 µM. 650,000 tested, 1% active. AID 1508602, 2020; in the data active means activation above about 4.9%;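 further: 0% = median of compound wells and 100% = cells with positive control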
FBW7 activator – FBW7 E3 ligase activators, primary screen, biochemical, AlphaScreen, human. F-box/WD repeat-containing protein 7 (Homo sapiens), Q969H0. AlphaScreen FBW7–phospho-cyclin E peptide binding, activator screen. normalized activity (activation), % at 26.1 µM. 650,000 tested, 0.13% active; in the data active means normalized activity above about 1.9%;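 further: purified mutant Fbw7 with reduced substrate affinity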
Target sequence (Q969H0 whole entry, looked up): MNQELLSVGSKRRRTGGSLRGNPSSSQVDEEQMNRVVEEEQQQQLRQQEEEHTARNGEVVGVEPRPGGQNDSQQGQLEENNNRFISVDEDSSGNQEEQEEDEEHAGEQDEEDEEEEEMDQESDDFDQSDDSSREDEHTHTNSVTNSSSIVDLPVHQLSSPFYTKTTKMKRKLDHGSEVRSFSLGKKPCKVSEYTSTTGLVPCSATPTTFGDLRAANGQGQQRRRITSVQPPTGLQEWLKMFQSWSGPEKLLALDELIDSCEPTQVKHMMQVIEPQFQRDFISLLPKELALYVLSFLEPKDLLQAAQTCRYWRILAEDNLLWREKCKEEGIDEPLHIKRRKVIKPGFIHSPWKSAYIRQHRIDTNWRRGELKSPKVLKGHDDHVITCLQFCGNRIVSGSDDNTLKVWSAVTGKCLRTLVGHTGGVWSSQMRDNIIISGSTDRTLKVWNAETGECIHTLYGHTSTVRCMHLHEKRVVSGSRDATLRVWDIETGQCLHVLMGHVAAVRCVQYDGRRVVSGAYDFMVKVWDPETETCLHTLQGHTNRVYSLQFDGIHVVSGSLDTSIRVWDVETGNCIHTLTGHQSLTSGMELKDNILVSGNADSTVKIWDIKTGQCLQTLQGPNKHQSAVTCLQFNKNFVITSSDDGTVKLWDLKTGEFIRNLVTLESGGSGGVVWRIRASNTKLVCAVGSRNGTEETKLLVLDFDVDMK
MITF inh conf – MITF inhibitors, retest of hits, confirmation, biochemical, AlphaScreen, triplicate; shares compounds with MITF inh; AlphaScreen MITF homodimerization, biotin/His-MITF beads; inhibition, % at 2.6 µM; 4,700 tested, 16% active; AID 1259372, 2018;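 active means inhibition above a cutoff derived from the DMSO control wells, cut at about 28% in these data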;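 further: 0% = MITF dimer wells with DMSO only; inhibitors lower the bead chemiluminescence by keeping MITF from dimerizing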
AS interf DR – AlphaScreen optical interference compounds, dose response, counter-screen, biochemical, HTS; shares compounds with MITF inh; AlphaScreen optical interference counterscreen, cell-free; IC50, µM; 480 tested, 6% active; AID 1259373, 2018; call rule not given here
AlphaScreen intf2 – AlphaScreen optical interference compounds, counter-screen for MITF inhibitor project, biochemical, triplicate; shares compounds with MITF inh; LysRS AlphaScreen counterscreen, signal interference; inhibition, % at 2.6 µM; 4,700 tested, 7.6% active;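 active means inhibition above a cutoff derived from the DMSO control wells, cut at about 30% in these data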
* hit, by the source's call; / = no result given. The list is not random: actives were taken first. Their share in the collection is about 3.4%.

SMILES	MITF inh	TEAD-YAP inh	GPR151 ag	FBW7 activator	MITF inh conf	AlphaScreen intf2	others
O=C1CN=C(c2ccccc2)c2oc3ccc(Br)cc3c2N1	-1.4	0.5	1.6	-0.1	/	/
C[N+]1(C)CCC(OC(=O)C(c2ccccc2)c2ccccc2)CC1	-8.6	2.9	-0.8	-0.1	/	/
COc1ccccc1CN1CCN(Cc2cccc(C)c2)CC1	68.5*	-7.1	-1.6	-0.1	7.8	8.9
COc1ccc(CN2CCN(C(=O)COc3ccc(Cl)cc3)CC2)cc1	58.0*	4.5	0.1	-0.1	14.3	16.6
O=C(Cc1noc2ccccc12)N1CCN(Cc2ccccc2)CC1	8.3	-6.0	-0.9	0.0	/	/
C[C@H](N)[C@H](O)c1ccccc1	-11.1	-2.5	-3.1	0.0	/	/
CCC(C)N1CCN(Cc2cc(OC)c(OC)c(OC)c2)CC1 (stereo not given)	75.4*	-0.9	-1.1	-0.2	3.4	1.1
Brc1ccc(CNCCc2c[nH]c3ccccc23)cc1	54.9*	6.7	3.4	0.7	10.6	18.6
O=C(COc1ccc(Cl)cc1)N1CCN(Cc2cccc(F)c2)CC1	68.3*	-0.7	-0.3	0.1	-1.9	2.3
Cc1cccc(CN2CCN(Cc3cccc(F)c3)CC2)c1	76.2*	3.3	-1.2	-0.4	2.1	7.2
COc1cccc(/C=C/c2nc3ccccc3c(=O)n2-c2ccc(F)c(Cl)c2)c1	-2.2	-5.7	-0.2	-0.1	/	/
CON=C(C(=O)OC)c1ccccc1CON=C(C)c1cccc(C(F)(F)F)c1	/	/	-0.1	/	/	/
O=[N+]([O-])c1ccc(Br)c2c1no[n+]2[O-]	73.5*	-4.4	-1.4	-1.0	73.3*	6.8	AS interf DR=>7.51
COc1ccc(CN2CCN(C(=O)COc3ccc(Cl)cc3)CC2)cc1OCc1ccccc1	58.7*	9.0	0.5	-0.2	2.8	10.9
COc1ccc(C2(CN)CCCC2)cc1	0.0	0.9	0.1	0.1	/	/
O=[N+]([O-])c1ccccc1CN1CCN(Cc2ccccc2F)CC1	66.9*	-8.2	-0.1	0.1	3.0	1.1
Cc1ccc(-n2c(/C=C/c3ccc([N+](=O)[O-])cc3)nc3ccccc3c2=O)c(Br)c1	-0.4	26.8	-0.7	-0.1	/	/
Cn1cccc1C=C1C(=O)NC(=S)NC1=O	48.1	10.0	0.4	-1.0	/	/
COc1ccc(CN2CCN(Cc3ccccc3OC)CC2)cc1	76.9*	-8.4	0.2	-0.3	30.9*	16.6	AS interf DR=>7.33
O=C1NC(=O)N(c2ccc(Br)cc2)C(=O)/C1=C/c1ccc(O)cc1	16.2	-1.2	2.0	0.1	/	/
CN1CCN(Cc2cccc3ccccc23)CC1	38.8	11.8	-0.4	-0.2	/	/
CSc1ccc(CN2CCN(Cc3ccc(Cl)cc3)CC2)cc1	79.6*	6.6	1.5	-0.2	11.4	16.0
CSc1ccc(CN2CCN(Cc3cccc(Cl)c3)CC2)cc1	67.0*	2.1	0.0	-0.3	18.6	20.2
Fc1cccc(CN2CCN(Cc3ccccc3)CC2)c1	63.5*	7.5	-0.7	0.0	-3.6	-7.0
COc1ccc(CN2CCN(Cc3ccc(Cl)cc3)CC2)cc1	82.7*	7.1	0.5	-0.1	8.4	4.5
SMILES	MITF inh	TEAD-YAP inh	GPR151 ag	FBW7 activator	MITF inh conf	AlphaScreen intf2	others
CSc1ccc(CN2CCN(Cc3ccccc3Br)CC2)cc1	75.0*	2.4	0.3	-0.2	12.5	25.5
COc1cccc(CN2CCN(Cc3cccc(Br)c3)CC2)c1	63.0*	1.6	-1.2	0.2	12.5	16.2
COc1ccccc1CN1CCN(Cc2ccccc2Br)CC1	71.2*	-16.0	-1.7	0.0	1.9	6.0
O=c1c2ccccc2nc(/C=C\c2cccc(Br)c2)n1-c1cccc(F)c1	5.3	2.4	-0.2	0.7	/	/
OCCN1CCN(Cc2ccc(Cl)cc2)CC1	67.5*	3.8	-0.1	-0.1	-1.4	4.7
CCCCCCn1c(N)c(C(=O)NCC2CCCO2)c2nc3ccccc3nc21 (stereo not given)	-5.3	-1.4	-0.1	0.4	/	/
CC(=O)c1ccc(N2CCN(Cc3cccc(Cl)c3)CC2)cc1	32.5	-2.4	1.4	-0.2	/	/
COC(C(=O)O)(c1ccccc1)c1ccccc1	9.4	6.6	2.4	0.2	/	/
COc1cc(/C=C2\C(=O)NC(=O)N(c3ccc([N+](=O)[O-])cc3)C2=O)ccc1OCC(=O)O	9.2	12.2	0.0	-0.1	/	/
Fc1ccc(CN2CCN(Cc3ccccc3)CC2)cc1	58.8*	-0.5	-0.9	0.0	10.9	28.4
Clc1cnc2nc3c(cc2c1)CN(CCc1cccs1)CC3	3.0	7.6	2.9	-0.2	/	/
Fc1ccc(CN2CCN(c3ccc(Cl)cc3)CC2)cc1	8.7	0.4	1.6	-0.1	/	/
COc1ccc(CN2CCN(Cc3ccccc3Cl)CC2)cc1Br	78.0*	-10.2	-0.1	-0.2	-4.0	4.1
O=C(CCn1nc(-c2ccccc2)ccc1=O)N1CCC2(CC1)OCCO2	5.7	7.6	0.1	-0.3	/	/
COc1ccc(NC(c2c[nH]c3ccccc23)P2(=S)OCCCO2)cc1 (stereo not given)	1.5	9.7	0.0	0.0	/	/
O=C(OC1CNC(=N[N+](=O)[O-])NC1)c1ccc([N+](=O)[O-])cc1 (stereo not given)	-8.3	-2.0	-1.0	-0.1	/	/
O=[N+]([O-])c1ccc(N2CCCC2)cc1N1CCNCC1	1.4	25.9	-1.2	0.3	/	/
CN1CCN(Cc2ccccc2Cl)CC1	64.1*	14.5	-0.1	-0.2	2.7	7.0
O=C(CN1CCc2ccccc2C1)Nc1ccc([N+](=O)[O-])cc1C(=O)c1ccccc1	8.3	10.2	2.0	-0.4	/	/
O=C(COc1ccccc1)N1CCN(Cc2ccccc2F)CC1	55.1*	-8.2	-0.7	-0.1	6.7	7.9
Clc1cccc(CN2CCN(Cc3ccccc3Br)CC2)c1	77.4*	-6.2	-1.1	-0.1	9.4	4.3
CC(C)N1CCN(Cc2ccccc2[N+](=O)[O-])CC1	62.9*	-6.1	1.2	0.2	9.8	13.8
Cc1cc(C=C2C(=O)NC(=O)NC2=O)c(C)n1C1CCCCC1	21.5	-2.9	0.1	-0.3	/	/
